Screen size: about 16,000 compounds; about 5,100 (32%) were called active. Not shown: some 25% with an inconclusive outcome. Calls come from the whole dose curve; as a rule, active = well fitted curve in the direction sought with a large enough effect; inconclusive = small, poorly fitted or top-dose-only effect, or effect the other way; inactive = no such curve, though single readings can be large or run the other way. This is one part of the list.
molecular target: Cytochrome P450 3A4 (Homo sapiens) (UniProt P08684); test: Cytochrome panel assay with activity outcomes; details: recombinant CYP, pro-luciferin dealkylation, luminescence, p450-cyp3a4; series mostly up to 57.1 µM
Sequence (P08684 whole entry, looked up): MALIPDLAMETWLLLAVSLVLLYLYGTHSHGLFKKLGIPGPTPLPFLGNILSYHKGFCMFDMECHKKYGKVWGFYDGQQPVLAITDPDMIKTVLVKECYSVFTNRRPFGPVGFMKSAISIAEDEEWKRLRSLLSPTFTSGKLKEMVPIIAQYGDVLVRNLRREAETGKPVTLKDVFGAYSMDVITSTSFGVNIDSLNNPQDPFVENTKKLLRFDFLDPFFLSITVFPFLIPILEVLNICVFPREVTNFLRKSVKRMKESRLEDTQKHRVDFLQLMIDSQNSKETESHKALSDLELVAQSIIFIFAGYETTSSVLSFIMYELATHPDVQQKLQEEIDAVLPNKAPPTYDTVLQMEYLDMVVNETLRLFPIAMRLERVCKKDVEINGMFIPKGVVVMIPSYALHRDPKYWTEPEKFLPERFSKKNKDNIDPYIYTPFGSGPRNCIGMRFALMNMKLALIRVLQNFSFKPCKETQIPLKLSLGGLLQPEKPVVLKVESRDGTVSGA
% is set by controls: 0 for no effect and ±100 for the full control effect.

Row | SMILES | AC50 | activity, negative = inhibition
1 | CN1CCN(c2ncc3nc(-c4cccc(C#N)c4)c(=O)n(CCC#N)c3n2)CC1 | inactive | 
2 | CC(C)NNC(=O)c1ccncc1 | inactive | 
3 | CC(C)CN1CCC2(CC1)CCN(C(=O)c1cccn1C)CC2 | inactive | 
4 | C[C@]1(OC(=O)/C=C\c2ccccc2)C[C@@H](O)[C@@]2(O)C=CO[C@@H](O[C@H]3O[C@@H](CO)[C@@H](O)[C@@H](O)[C@@H]3O)[C@H]21 | inactive | 
5 | Cc1ccc(/C=N\Nc2nc3ccc(Cl)cc3[nH]2)o1 | 8.91 µM (active) | 
6 | O=C(CNC(=O)c1ccco1)OCc1c(F)cccc1Cl |  | -10.2% [at 2.29 µM] (inactive)
7 | Cc1sc(NC(=O)c2ccco2)c(C(c2cccnc2)N2CCN(C)CC2)c1C (configuration not stated) |  | -28.9% [at 2.29 µM] (inactive)
8 | Cc1onc(-c2ccccc2Cl)c1C(=O)NCC(=O)O | inactive | 
9 | CN(C)C(=O)c1ccc(-c2nc(N(C)Cc3ccco3)c3ccccc3n2)cc1 | inactive | 
10 | CCC(=O)Nc1ccc(C(=O)NNC(=O)c2cccs2)cc1 | inactive | 
11 | Cn1cc(C(=O)N/N=C/C(Br)=C\c2ccccc2)ccc1=O | inactive | 
12 | COc1cc(C=O)ccc1OCCOCCOc1ccccc1Cl |  | -2.53% [at 2.29 µM] (inactive)
13 | CS(=O)(=O)Nc1cccc(-c2nc(NCc3cccnc3)c3ccccc3n2)c1 | 2 µM (active) | 
14 | COc1cc(/C=N\Nc2ccc([N+](=O)[O-])cc2)ccc1OCC(=O)Nc1ccc(C)c(C)c1 | 3.98 µM (active) | 
15 | COc1cccc(-c2ccc3ncnc(N4CCOCC4)c3c2)c1 | 10 µM (active) | 
16 | Cc1ccc(S(=O)(=O)N[C@H]2COC(=O)C/C=C\[C@H](C)[C@@H](NS(=O)(=O)c3ccc(C)cc3)COC(=O)C/C=C\[C@@H]2C)cc1 | 3.98 µM (active) | 
17 | CN(C)C(=O)c1ccc(-c2cncnc2N2CCNCC2)cc1 | inactive | 
18 | O=C(Nc1nc(-c2ccccc2)cs1)c1cccc([N+](=O)[O-])c1 | 10 µM (active) | 
19 | CNc1nc(-c2cccnc2)nc2ccccc12 | 6.31 µM (active) | 
20 | S=C1SCN(Cc2ccccn2)CN1Cc1ccco1 | 20 µM (active) | 
21 | CS(=O)(=O)Nc1ccc(Nc2c3ccccc3nc3ccccc23)cc1 |  | -25.8% [at 11.4 µM] (inactive)

Row | SMILES | AC50 | activity, negative = inhibition
22 | CCOc1cc(CNCCc2ccc(S(N)(=O)=O)cc2)ccc1OCc1ccc(Cl)cc1 | 0.398 µM (active) | 
23 | COc1ccc(C2C(C(=O)N3CCOCC3)c3ccccc3C(=O)N2c2ccc(OC)cc2)cc1 (configuration not stated) | 8.91 µM (active) | 
24 | CCN1C(=O)C(CC(=O)Nc2ccc(Br)cc2)N(CCCc2ccccc2)C1=S (configuration not stated) | 2.51 µM (active) | 
25 | C=C(C)CN(CC#N)CC(=C)C |  | -17.3% [at 11.4 µM] (inactive)
26 | CN(C)Cc1ccc(O)c(CN(C)C)n1 |  | -18.2% [at 11.4 µM] (inactive)
27 | CC(=O)COC(=O)CCc1nc2ccccc2[nH]c1=O | inactive | 
28 | CC(C)CC(c1nnnn1C(C)C)N1CCN(c2ccccc2)CC1 (configuration not stated) | 3.98 µM (active) | 
29 | CSc1nc(-c2ccccc2)nn1C(=O)c1ccccc1 | inactive | 
30 | COc1ccc(NC(=O)C2(c3ccc(NC(=O)c4ccc(C)cc4)cc3)CCCC2)cc1 | inactive | 
31 | O=C(NCCN1CCOCC1)c1csc2c1CCCCC2 |  | -7.18% [at 2.29 µM] (inactive)
32 | Cn1cccc1C(=O)N1CCC[C@@]2(CCN(Cc3cc(C(F)(F)F)cc(C(F)(F)F)c3)C2)C1 | 15.8 µM (active) | 
33 | COc1cccc(C2NC(c3cccc(OC)c3O)C(C)C(=O)C2C)c1O (configuration not stated) | 12.6 µM (active) | 
34 | O=C(O)c1ccccc1C(=O)Nc1cc2c(cc1Br)-c1ccccc1C2=O |  | -24.8% [at 11.4 µM] (inactive)
35 | Clc1ccc2c(c1)C=Nc1c(NCc3ccccc3)ncnc1O2 | inactive | 
36 | COc1ccc(CCNC(=O)CCN2C(=O)COc3ccc(C)cc32)cc1OC | 2.24 µM (active) | 
37 | CC(=O)c1cc(C#N)c(Oc2cccc(C(F)(F)F)c2)nc1C | inactive | 
38 | CC1=C(C(=O)Nc2ccccc2F)C(c2ccsc2)C2=C(CC(c3ccccc3)CC2=O)N1 (configuration not stated) | 3.55 µM (active) | 
39 | CN(C)CCCNC(=O)CCc1nc2ccccc2c(=O)[nH]1 | inactive | 
40 | O=C(O)CCC(=O)N1CCc2cc(S(=O)(=O)NCc3cccs3)ccc21 | inactive | 
41 | CC(=O)NS(=O)(=O)c1ccc(NC(=S)NC(=O)C(C)(C)C)cc1 | inactive | 
42 | COC(=O)COc1ccc2c(-c3cccc([N+](=O)[O-])c3)cc(=O)oc2c1 | inactive | 

Row | SMILES | AC50 | activity, negative = inhibition
43 | COc1ccccc1N1CCN(CCN(C(=O)C2CCCCC2)c2ccccn2)CC1 | 3.98 µM (active) | 
44 | N#Cc1ccccc1-c1ccc2ncnc(NCCN3CCOCC3)c2c1 | 10 µM (active) | 
45 | COc1ccc(C(=O)N2CCC[C@@]3(CCN(C(=O)Nc4cccc(C#N)c4)C3)C2)cc1 | 7.94 µM (active) | 
46 | CCn1c(N)nc2ccccc21 | inactive | 
47 | COc1cc(C(=O)Nc2ccc(-c3nnc(-c4ccco4)o3)cc2)cc(OC)c1OC | 7.08 µM (active) | 
48 | Cc1noc(C)c1C(=O)N1CCC[C@@]2(CCN(c3ncccn3)C2)C1 | inactive | 
49 | CN(C)c1ccc(-c2cc(N(C)Cc3ccco3)ncn2)cc1 | 12.6 µM (active) | 
50 | Cn1c(-c2sccc2OCc2ccccc2)n[nH]c1=S | inactive | 
51 | CC(=O)N1c2c(cc(Br)cc2S(=O)(=O)NCC2COc3ccccc3O2)CC1C (configuration not stated) | 7.94 µM (active) | 
52 | COc1ccc(-n2c(C)nn(C)c2=O)cc1 | inactive | 
53 | COc1ccccc1CCn1c(=O)c(-c2cccc(F)c2)nc2cncnc21 | 3.16 µM (active) | 
54 | Cc1cc(-c2ccc(/C=N/n3cnnc3)o2)c([N+](=O)[O-])cc1C | inactive | 
55 | CCOc1cc(/C=N/NC(=O)COc2cccc(C)c2)ccc1OC(=O)c1cccs1 | 14.1 µM (active) | 
56 | COc1cc(C)cc2c(-c3c(O)cc(O)c4c3C[C@H](C)N[C@@H]4C)cc(-c3cc(-c4c(O)cc(O)c5c4C[C@H](C)N[C@@H]5C)c4cc(C)cc(OC)c4c3O)c(O)c12 |  | -3.16% [at 11.4 µM] (inactive)
57 | CCCCNC(=S)NNC(=O)CCn1nc(C)c(Br)c1C | 4.47 µM (active) | 
58 | C/C(CCN1CCc2nc(-c3ccccc3)c(-c3ccccc3)cc2C1)=N\OC[C@@H](O)COCc1ccco1 | 3.16 µM (active) | 
59 | COc1ccc(OC)c(C2C3=C(COC3=O)Nc3cc4c(cc32)OCO4)c1 (configuration not stated) | 7.08 µM (active) | 
60 | CCn1c(-c2ccccc2Cl)nn(CC(=O)Nc2ccccc2OC)c1=S | 12.6 µM (active) | 
61 | O=C(O)C(Cl)(c1ccccc1)c1ccccc1 |  | -5.68% [at 11.4 µM] (inactive)
62 | CC(C)(C)c1ccc(S(=O)(=O)/C=C\C#N)cc1 | 25.1 µM (active) | 
